Source: PubChem BioAssay AID1259343 (VanderVen Lab, College of Veterinary Medicine, Cornell …, 2017)
Hit rate of the full screen: of about 6,200 compounds, about 2,900 (47%) were called active. So high a share suggests a set chosen from earlier hits. The list shows a part of the results. Values without a mark were called inactive. No stated cut-off is given here; in the data, active means inhibition above about 50%; inactive means the rest.

assay: Mycobacterium tuberculosis growth inhibition, primary screen (AID 1259343); conditions: inhibition: at 10 µM, stronger effect = higher value; outcome: 10 uM

| SMILES | inhibition |
| --- | --- |
| O=C(NCCOc1ccc(C(F)(F)F)cc1)C1CSc2ccccc2O1 (centres undefined) | 77.1% (active) |
| CC(=NN=C1NC(=O)CS1)c1cc2ccccc2oc1=O | 91.1% (active) |
| c1ccc(-c2cc(-c3ccccc3)on2)cc1 | 46.9% |
| Cc1cc(=O)[nH]c(-n2nc(C)cc2NC(=O)c2cccc([N+](=O)[O-])c2C)n1 | 100% (active) |
| c1ccc(-c2cc(NCCCn3ccnc3)n3ncc(-c4ccccc4)c3n2)cc1 | -16.1% |
| COC(=O)Nc1cccc(C(=O)N2CCC(C)C3CCCCC32)c1 (centres undefined) | 27.1% |
| COC(=O)c1ccc(N2CN=C(c3ccc(C)cc3)NC2=S)cc1 | 87.5% (active) |
| CC(C)(Cc1c[nH]c2ccc(Cl)cc12)NCCOc1ccccc1OCC1CC1 | 46.8% |
| Cn1c(CNC(=O)Cc2c(Cl)cccc2Cl)n[nH]c1=S | 8.23% |
| O=C(C=Cc1ccc(F)cc1)NCc1ccco1 | 29.9% |
| O=[N+]([O-])c1cccc(-c2csc(Nc3ccc(Cl)cc3)n2)c1 | 88.3% (active) |
| Cc1ccc(C)c(C=CC(=O)c2ccc(O)cc2)c1 | 98.6% (active) |
| CC(C)c1ccc(-c2csc3ncn(-n4cccc4)c(=O)c23)cc1 | 12.8% |
| O=C(c1ccc([N+](=O)[O-])cc1)N1CCN(c2nc(-c3ccccc3)c3cc(Cl)ccc3n2)CC1 | 68% (active) |
| CC(C)N=C1NN=C(c2c[nH]c3ccccc23)C(c2ccccc2)S1 (centres undefined) | 2.32% |
| Cc1oc2cc(OC(C)C)ccc2c(=O)c1Oc1ccccc1 | 8.96% |
| Cc1nc(CSCC(=O)Nc2ccc(C)c(Cl)c2)no1 | 39.4% |
| CCCc1cc(=O)[nH]c(-n2nc(C)cc2NC(=O)c2cccs2)n1 | 100% (active) |
| CN(C)C(=O)N1CCC(C(=O)Nc2ccc(Oc3ccccc3)cc2)CC1 | 81.9% (active) |
| N#Cc1cccc(C(=O)NCc2cccc(-c3ncc(-c4ccc(F)cc4)[nH]3)c2)c1 | 81.2% (active) |
| Cc1ccc(CSc2nc(CC(=O)NC3CCCC3)cs2)cc1 | 3.98% |
| CC1(C)OC(=O)C(=C2C3C4CC5C2C2C3CC4C52)C(=O)O1 (centres undefined) | 35.6% |
| CC(C)c1ccc(S(=O)(=O)NCC2CCCO2)cc1 (centres undefined) | -25.1% |
| c1cc(-c2ccc3c(c2)CCO3)ccc1CNC1CCCC1 | 75% (active) |
| O=C1CCC(C(=O)Nc2ccc(Oc3ccccc3)cc2)N1 (centres undefined) | 29.5% |

| SMILES | inhibition |
| --- | --- |
| CCC(=NNc1ccnc2cc(Cl)ccc12)c1ccccc1 | 93.9% (active) |
| O=c1c2c3c(sc2[nH]c(=S)n1CC1CCCO1)CCCC3 (centres undefined) | 68.2% (active) |
| CCn1c(SCC(=O)Nc2ccc(I)cc2)nnc1-c1ccco1 | 10.3% |
| CCCCc1ccc(NC2=NC(C)(C)CS2)cc1 | 89.8% (active) |
| Cc1ccc(NC(=O)CN2CCc3ccccc32)cc1F | 54.7% (active) |
| CC(C)Oc1ccc(NC(=O)Cc2cccs2)cc1Cl | 38% |
| O=C(NC(=S)NCCc1ccccc1)C1CCCCC1 | 68.9% (active) |
| CC(OC1CC(=O)CC2C(=O)c3ccccc3C(=O)C12)c1ccccc1 (centres undefined) | 94.3% (active) |
| CCOc1ccc(Cn2c(=O)oc3ccccc32)cc1 | 68.1% (active) |
| O=C(NCC1CCN(c2ccccc2)C1)N1CCCC1C1CCCC1 (centres undefined) | 67.7% (active) |
| COCc1nc(NCCC2=CCCCC2)c2cnn(C)c2n1 | -33.4% |
| Cc1nonc1CN(C)C(=O)c1cc(COc2ccc(F)cc2Cl)on1 | 89.4% (active) |
| C=CCSc1nnc(NC(=O)C2CCCCC2)s1 | 91.9% (active) |
| CC(C)n1ncc2cc(N)cnc21 | 83.8% (active) |
| O=C(NC1CCS(=O)(=O)C1)c1ccc(Br)o1 (centres undefined) | 10.7% |
| CC1Cc2cc(CNC(=O)c3cc(C(C)C)nn3C)ccc2O1 (centres undefined) | 3.55% |
| COc1cccc(NC(=O)N2CCc3nc(Nc4cc(Cl)cc(Cl)c4)ncc3C2)c1 | 33.2% |
| Nc1nnc(SCC2CC2)s1 | 86.5% (active) |
| COc1ccccc1CC(=O)N1CCC(n2nc(-c3ccccc3)cc2-c2ccccc2)CC1 | 59.7% (active) |
| CC(OC(=O)c1cc(Cl)c(O)c(Cl)c1)c1ccc(F)cc1 (centres undefined) | 45.8% |
| O=C1CC(c2ccccc2)CC(=O)C1S(=O)c1ccc(Cl)cc1 (centres undefined) | 58.1% (active) |
| CCN(CC)S(=O)(=O)c1cccc(S(=O)(=O)c2ccc(Cl)c(Cl)c2)c1 | 1.03% |
| Cc1ccc(-c2nnc(SCC(=O)N3CCC(C)CC3)o2)cc1 | -35.9% |
| CN=c1scc(-c2cccc(Br)c2)n1N=Cc1cccc(O)c1O | 17.2% |
| O=c1[nH]c(CN2CCN(c3ccccc3F)CC2)nc2ccsc12 | 13.7% |

| SMILES | inhibition |
| --- | --- |
| COc1ccccc1-c1cc(=O)c2cccc(OC)c2o1 | -0.59% |
| CNC(=O)c1ccc2n1CCN(C(=O)OCc1ccccc1)C2C (centres undefined) | 16.2% |
| Cc1cc(C2=NNC(=NCc3ccc4c(c3)OCO4)SC2)c(C)n1Cc1ccco1 | -5.02% |
| O=C(Cc1ccc(C(F)(F)F)cc1)Nc1ncccc1O | 82.2% (active) |
| CCc1ccc(CN(C)C(=O)c2cc(COc3ccc(OC)cc3Cl)on2)nc1 | 73% (active) |
| CCCCCCSC1=C(C#N)C(=O)NC(CO)S1 (centres undefined) | 98.9% (active) |
| S=c1[nH]nc(-c2ccccc2)c2ccccc12 | 70.8% (active) |
| COc1ccc(-n2nc([N+](=O)[O-])c(=NCCC3=CCCCC3)n2O)cc1 | 95.6% (active) |
| Cc1ccc(CNC(=O)c2c(O)nc3sccn3c2=O)cc1 | 74.4% (active) |
| O=C(O)c1sc2cc(Cl)cc(Cl)c2c1Cl | 92.8% (active) |
| FC(F)Oc1ccc(NC(=S)Nc2ccc3cn[nH]c3c2)cc1 | -5.27% |
| O=C(COC(=O)c1ccco1)Nc1ccc2ccccc2c1 | 39.6% |
| COc1ccc(-c2cc(CNC(=O)C3CC3)no2)cc1 | 30.7% |
| c1cc(-c2cc3ccccc3o2)cc(-n2cnnc2)c1 | 74.5% (active) |
| COc1ccc(N2C(=O)C(c3c(C(C)C)[nH]n(-c4ccc(Cl)cc4)c3=O)=C(N3CCC(C)CC3)C2=O)c(OC)c1 | 39% |
| Cc1cccc(C)c1NC(=O)CN(C)c1cnn(Cc2ccccc2)c(=O)c1Cl | 32.3% |
| Nc1ncc(Cc2ccc(Br)cc2)s1 | 46.1% |
| CN(CC(=O)Nc1sc2c(c1C#N)CCCCC2)Cc1ccco1 | 49.1% |
| O=C(Oc1ccccc1C(=O)O)c1ccccc1O | inactive |
| CCOC(=O)NCC(=O)N(Cc1ccc(C(F)(F)F)cc1)C1CC1 | -10.5% |
| Cc1cccc(/C=C/c2nc(-c3cc(C(=O)O)co3)cs2)c1 | 42.9% |
| O=C(NCCC(=O)N1CCOC(COCc2ccc(F)cc2Cl)C1)OCc1ccccc1 (centres undefined) | 61% (active) |
| COc1ccc(OCc2cc(C(=O)NCc3cccc(F)c3)no2)c(Cl)c1 | 34.7% |
| CN(CC1CCCCO1)C(=O)c1cc(COc2cncc(Cl)c2)on1 (centres undefined) | 95.4% (active) |
| N#Cc1cc(C(=O)c2cc(Cl)cc(Cl)c2O)cn(-c2nccs2)c1=O | 25.4% |

| SMILES | inhibition |
| --- | --- |
| COc1ccc(Cc2n[nH]c(=S)o2)cc1 | 101% (active) |
| COc1cccc(-c2cc(N)c(=O)n(Cc3ccc(C(F)(F)F)cc3)n2)c1 | 22.8% |
| CN1CC(CNC(=O)OCc2ccccc2)CC2c3cccc4c3c(cn4C)CC21 (centres undefined) | 96.7% (active) |
| Clc1ccc(-c2noc(CN3CCCN(c4ncccn4)CC3)n2)cc1 | 77.6% (active) |
| C=C(C)CN=c1scc(-c2ccco2)n1N=Cc1ccc(O)cc1O | 89.4% (active) |
| CC(C)c1cc(=O)[nH]c(-n2nc(-c3cccs3)cc2NC(=O)c2ccc(Br)o2)n1 | 99.9% (active) |
| CCOc1cccc(OCCOc2cccc(Br)c2)c1 | 36.5% |
| CN(C)C(=O)CSc1ncnc2sc3c(c12)CCCC3 | 85.3% (active) |
| CC(CCc1ccccc1)NC(=O)c1cc(Cl)ccn1 (centres undefined) | 43.1% |
| Cc1cnc(C)c(N2CCN(Cc3nc(-c4ccc5c(c4)OCO5)no3)CC2)n1 | 92.2% (active) |
| O=C(O)c1c[nH]c2c(Cl)c(Cl)ccc2c1=O | 81.6% (active) |
| CCCOC(=NCCCN(C)C)NC(=O)c1ccc(Cl)c(Cl)c1 | 43.6% |
| CC1CN(c2ccc(-c3nnc(Br)s3)cc2)CC(C)(C)O1 (centres undefined) | 10.5% |
| c1ccc(Oc2ccc3c(C4CC4)noc3n2)cc1 | 72.8% (active) |
| CCOC(=O)c1ccccc1Nc1nnc(C(C)(C)C)c(=O)[nH]1 | 32.2% |
| Cc1sc2nc(-c3ccco3)oc(=O)c2c1C | -5.77% |
| O=S(=O)(c1ccc(F)cc1)N1CCN(c2ccnc3cc(Cl)ccc23)CC1 | 3.02% |
| c1nc(N2CCCCC2)c2c3c(sc2n1)CCCC3 | 30% |
| CCCCc1nnc(NC(=O)C2Cc3ccccc3S2)s1 (centres undefined) | 54.4% (active) |
| CCOC(=O)c1sc(NN=C(C#N)C#N)c(C(=O)OCC)c1C | 27.2% |
| O=C(Nc1ccc(-c2ccco2)cc1)C1CCCN(Cc2coc3ccccc3c2=O)C1 (centres undefined) | 31.3% |
| N#Cc1c(F)cccc1NCc1csc(C2CC2)n1 | 57.3% (active) |
| O=C(CSc1ncc(-c2ccc([N+](=O)[O-])cc2)[nH]1)NC(C(=O)O)(c1ccccc1)c1ccccc1 | -11.4% |
| C=CCNC(=O)c1cccc(I)c1 | -37.8% |
